Source: publication PMC5540273 (PLoS ONE, 2017)

System: T1, YES
T1 construct: gene YES1
Details: concentration: 1 μM, replicates: in singlicate; n = 1
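Note: KINOMEscan kinase panel screen.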

| Structure (SMILES) | %Inh |
| --- | --- |
| O=C(NCCNc1ccnc(Nc2ccc(F)cc2)n1)Nc1ccc2c(c1)OCO2 [GSK1379882] | 0% |
| O=C(NCc1cccs1)c1cc(C(=O)c2c(Cl)cccc2Cl)c[nH]1 [GW823670] | 0% |
| Cc1ccc(-c2ccc3c(ccc4sc5c(c43)NC[C@@H](C)N=C5N(C)C)n2)cn1 | 0% |
| Cc1cc(Nc2nc(-c3cccc(C)n3)nc3ccccc23)ccn1 [GW872411] | 0% |
| Nc1nc(-c2ccccc2F)c(-c2ccnc3ccccc23)s1 [GW560459] | 0% |
| COc1ccc(-c2cc3c(C)nc(N)nc3n([C@H]3CC[C@H](O)CC3)c2=O)cn1 | 0% |
| OCCCNc1nccc(-c2c(-c3cccc(C(F)(F)F)c3)nn3cc(C(F)(F)F)ccc23)n1 [GW630813] | 0% |
| CN(C)c1cc(-c2ccc3c(N)n[nH]c3c2)nc(N)n1 [GSK2219329] | 1% |
| Cl.c1ccc(Cn2cnc3cc(Nc4ncnc5ccccc45)ccc32)cc1 [GW272142] | 7% |
| Cc1cccc(-c2cc(-c3c[nH]nc3-c3ccccn3)ccn2)c1 [GW679395] | 29% |
| CCC(=O)c1c(-c2ccccc2)c2cc(Cl)ccc2c(=O)n1Cc1cc(S(C)(=O)=O)n(CCC(C)(C)O)n1 | 0% |
| Cc1nnc(-c2ccc(C)c(-c3ccc(C(=O)O)cc3)c2)o1 [GW608005] | 0% |
| COc1cc2nccc(Nc3ccc(OCc4ccc(NC(C)=O)cc4)cc3)c2cc1OC.Cl [GW440135] | 11% |
| COC(=O)c1c(-c2ccccc2)c2cc(Br)ccc2c(=O)n1Cc1ccc(NC(=O)CCC(=O)O)cc1 | 0% |
| Cc1nc(N(C)[C@H]2CN(C(=O)CC#N)CC[C@H]2C)c2cc[nH]c2n1 | 18% |
| COc1cc2ncn(-c3cc(OCc4ccncc4)c(C(N)=O)s3)c2cc1OC [GSK336313] | 0% |
| CCC(=O)c1c(-c2ccccc2)c2cc(Cl)ccc2c(=O)n1Cc1cc(S(C)(=O)=O)n(CC(N)=O)n1 | 0% |
| CCS(=O)c1ccc(-c2coc3ccc(-c4nnc(C)o4)cc23)cc1 (stereo not drawn) | 0% |

| Structure (SMILES) | %Inh |
| --- | --- |
| COc1ccc(-c2cc3c(C)nc(N)nc3n([C@H]3CC[C@H](OCCO)CC3)c2=O)cn1 | 0% |
| CC(C)(C)c1ccc(C(=O)Nc2cn3cc(-c4ccccc4)ccc3n2)cc1 | 2% |
| COc1cc(Nc2nccc(N3CCC(NC(=O)C4COc5ccccc5O4)C3)n2)cc(OC)c1OC (stereo not drawn) [GSK1379761] | 27% |
| CN1C(=O)C(Nc2ccccc2)=C(c2ccccc2)C1=O [SB-300079] | 0% |
| COc1ccc(-n2cnc3c(N)ncnc32)cc1 [SKF-97236] | 0% |
| CCc1ccc(-c2ccc3c(c2)-c2nn(C)cc2S(=O)(=O)N3C)cc1 | 0% |
| Cc1ccc(Oc2ccc(Nc3ncnc4cc[nH]c34)cc2C)cn1 | 3% |
| O=C(Nc1n[nH]c2nc(-c3ccccc3)c(Br)cc12)C1CC1 [SB-708998] | 12% |
| Cc1ccccc1COc1cc(-n2cnc3cc(Cl)ccc32)sc1C(N)=O [GW813349] | 0% |
| COc1cc(OC)cc(-c2cc3cnc(N)nc3nc2NC(=O)NC(C)(C)C)c1 | 100% |
| COc1cc(Nc2nccc(N3CCC(NC(=O)C(C)c4ccc(Cl)cc4)C3)n2)cc(OC)c1OC (stereo not drawn) [GSK1379757] | 5% |
| CCCC(=O)Nc1n[nH]c2ncc(-c3cccc4ccccc34)cc12 [SB-642057] | 9% |
| COc1ccc(-c2coc3ccc(-c4nnc(SCc5cccc(C#N)c5)o4)cc23)cc1 | 0% |
| Cc1nnc(-c2ccc3ncn(-c4ccc(S(C)=O)cc4)c3c2)o1 (stereo not drawn) | 7% |
| O=C1NC(=O)C(c2ccccc2)=C1Nc1cccc(O)c1 [SB-390534] | 0% |
| Nc1ncnc2c1ncn2-c1cccc2ccccc12 [SKF-97184] | 0% |
| COc1ccc(Nc2nccc(N3CCC(NS(=O)(=O)c4ccc(NC(C)=O)cc4)C3)n2)cc1 (stereo not drawn) [GSK1379729] | 10% |
| COc1cc2ncn(-c3cc(OCc4ccc(S(C)(=O)=O)cc4)c(C(N)=O)s3)c2cc1OC [GW869979] | 28% |

System: T2, YSK1
T2 construct: gene STK25
Details: concentration: 1 μM, replicates: in singlicate; n = 1

| Structure (SMILES) | %Inh |
| --- | --- |
| O=C(NCCNc1ccnc(Nc2ccc(F)cc2)n1)Nc1ccc2c(c1)OCO2 [GSK1379882] | 17% |
| O=C(NCc1cccs1)c1cc(C(=O)c2c(Cl)cccc2Cl)c[nH]1 [GW823670] | 11% |
| Cc1ccc(-c2ccc3c(ccc4sc5c(c43)NC[C@@H](C)N=C5N(C)C)n2)cn1 | 0% |
| Cc1cc(Nc2nc(-c3cccc(C)n3)nc3ccccc23)ccn1 [GW872411] | 0% |
| Nc1nc(-c2ccccc2F)c(-c2ccnc3ccccc23)s1 [GW560459] | 13% |
| COc1ccc(-c2cc3c(C)nc(N)nc3n([C@H]3CC[C@H](O)CC3)c2=O)cn1 | 0% |
| OCCCNc1nccc(-c2c(-c3cccc(C(F)(F)F)c3)nn3cc(C(F)(F)F)ccc23)n1 [GW630813] | 1% |
| CN(C)c1cc(-c2ccc3c(N)n[nH]c3c2)nc(N)n1 [GSK2219329] | 12% |
| Cl.c1ccc(Cn2cnc3cc(Nc4ncnc5ccccc45)ccc32)cc1 [GW272142] | 0% |
| Cc1cccc(-c2cc(-c3c[nH]nc3-c3ccccn3)ccn2)c1 [GW679395] | 0% |
| CCC(=O)c1c(-c2ccccc2)c2cc(Cl)ccc2c(=O)n1Cc1cc(S(C)(=O)=O)n(CCC(C)(C)O)n1 | 0% |
| Cc1nnc(-c2ccc(C)c(-c3ccc(C(=O)O)cc3)c2)o1 [GW608005] | 0% |
| COc1cc2nccc(Nc3ccc(OCc4ccc(NC(C)=O)cc4)cc3)c2cc1OC.Cl [GW440135] | 0% |
| COC(=O)c1c(-c2ccccc2)c2cc(Br)ccc2c(=O)n1Cc1ccc(NC(=O)CCC(=O)O)cc1 | 0% |
| Cc1nc(N(C)[C@H]2CN(C(=O)CC#N)CC[C@H]2C)c2cc[nH]c2n1 | 0% |
| COc1cc2ncn(-c3cc(OCc4ccncc4)c(C(N)=O)s3)c2cc1OC [GSK336313] | 35% |
| CCC(=O)c1c(-c2ccccc2)c2cc(Cl)ccc2c(=O)n1Cc1cc(S(C)(=O)=O)n(CC(N)=O)n1 | 0% |
| CCS(=O)c1ccc(-c2coc3ccc(-c4nnc(C)o4)cc23)cc1 (stereo not drawn) | 0% |

| Structure (SMILES) | %Inh |
| --- | --- |
| COc1ccc(-c2cc3c(C)nc(N)nc3n([C@H]3CC[C@H](OCCO)CC3)c2=O)cn1 | 0% |
| CC(C)(C)c1ccc(C(=O)Nc2cn3cc(-c4ccccc4)ccc3n2)cc1 | 0% |
| COc1cc(Nc2nccc(N3CCC(NC(=O)C4COc5ccccc5O4)C3)n2)cc(OC)c1OC (stereo not drawn) [GSK1379761] | 0% |
| CN1C(=O)C(Nc2ccccc2)=C(c2ccccc2)C1=O [SB-300079] | 3% |
| COc1ccc(-n2cnc3c(N)ncnc32)cc1 [SKF-97236] | 0% |
| CCc1ccc(-c2ccc3c(c2)-c2nn(C)cc2S(=O)(=O)N3C)cc1 | 0% |
| Cc1ccc(Oc2ccc(Nc3ncnc4cc[nH]c34)cc2C)cn1 | 0% |
| O=C(Nc1n[nH]c2nc(-c3ccccc3)c(Br)cc12)C1CC1 [SB-708998] | 0% |
| Cc1ccccc1COc1cc(-n2cnc3cc(Cl)ccc32)sc1C(N)=O [GW813349] | 0% |
| COc1cc(OC)cc(-c2cc3cnc(N)nc3nc2NC(=O)NC(C)(C)C)c1 | 0% |
| COc1cc(Nc2nccc(N3CCC(NC(=O)C(C)c4ccc(Cl)cc4)C3)n2)cc(OC)c1OC (stereo not drawn) [GSK1379757] | 6% |
| CCCC(=O)Nc1n[nH]c2ncc(-c3cccc4ccccc34)cc12 [SB-642057] | 8% |
| COc1ccc(-c2coc3ccc(-c4nnc(SCc5cccc(C#N)c5)o4)cc23)cc1 | 0% |
| Cc1nnc(-c2ccc3ncn(-c4ccc(S(C)=O)cc4)c3c2)o1 (stereo not drawn) | 0% |
| O=C1NC(=O)C(c2ccccc2)=C1Nc1cccc(O)c1 [SB-390534] | 8% |
| Nc1ncnc2c1ncn2-c1cccc2ccccc12 [SKF-97184] | 12% |
| COc1ccc(Nc2nccc(N3CCC(NS(=O)(=O)c4ccc(NC(C)=O)cc4)C3)n2)cc1 (stereo not drawn) [GSK1379729] | 0% |
| COc1cc2ncn(-c3cc(OCc4ccc(S(C)(=O)=O)cc4)c(C(N)=O)s3)c2cc1OC [GW869979] | 0% |
